PubChem BioAssay AID1159580 (chemical genetic matrix, 2015)
The campaign covered roughly 5,500 compounds. About 2,000 (36%) were called active. Inconclusive results (about 18%) are left out. Rule as the data show it: active = normalized growth mostly below about 0.91 (no sharp cut-off); inconclusive = no clear call, values can overlap the other calls; inactive = mostly above about 0.92. This is one part of the list.

Test: chemical genetic growth profiling, strain panel (AID 1159580);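 also: tested at 20 µM; growth read once vehicle control cultures reached saturation at 30 °C; 1 = growth at the plate median or of vehicle wells; lower values mean less growth of the strain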
Settings: growth OD

Measured: normalized growth

Nc1ccc(S(=O)(=O)Nc2ccccn2)cc1
inactive: S. cerevisiae deletion strains, locus YKL009W, strain mrt4, hits give low values 0.993 | S. cerevisiae deletion strains, locus YKL068W, hits give low values 0.991 | S. cerevisiae deletion strains, locus YKL085W, strain MDH1 (second series), hits give low values 0.982 | S. cerevisiae deletion strains, locus YKL085W, strain MDH1, hits give low values 0.982 | S. cerevisiae deletion strains, locus YKL160W, strain elf1, hits give low values 1.02 | S. cerevisiae deletion strains, locus YKL190W, strain CNB1, hits give low values 1.01 | S. cerevisiae deletion strains, locus YKR001C, strain vps1, hits give low values 0.995 | S. cerevisiae deletion strains, locus YKR026C, strain gcn3, hits give low values 1.02 | S. cerevisiae deletion strains, locus YKR091W, strain srl3, hits give low values 1.01 | S. cerevisiae deletion strains, locus YLL001W, strain dnm1, hits give low values 1.03 | S. cerevisiae deletion strains, locus YLL026W, hits give low values 1.02 | S. cerevisiae deletion strains, locus YLL041C, strain sdh2, hits give low values 1.01 | S. cerevisiae deletion strains, locus YLR027C, strain aat2, hits give low values 1.01 | S. cerevisiae deletion strains, locus YLR039C, strain RIC1, hits give low values 1.03 | S. cerevisiae deletion strains, locus YLR058C, strain SHM2, hits give low values 1.01 | S. cerevisiae deletion strains, locus YLR102C, strain apc9, hits give low values 0.993 | S. cerevisiae deletion strains, locus YLR113W, strain HOG1, hits give low values 0.976 | S. cerevisiae deletion strains, locus YLR221C, strain rsa3, hits give low values 0.993 | S. cerevisiae deletion strains, locus YLR258W, strain gsy2, hits give low values 1 | S. cerevisiae deletion strains, locus YLR262C, strain YPT6 (second series), hits give low values 1.03 | S. cerevisiae deletion strains, locus YLR262C, strain YPT6, hits give low values 1.04 | S. cerevisiae deletion strains, locus YLR268W, strain sec22, hits give low values 0.944 | S. cerevisiae deletion strains, locus YLR320W, strain mms22, hits give low values 0.985 | S. cerevisiae deletion strains, locus YLR330W, strain CHS5, hits give low values 1 | S. cerevisiae deletion strains, locus YLR342W, strain FKS1 (second series), hits give low values 0.985 | S. cerevisiae deletion strains, locus YLR342W, strain FKS1, hits give low values 1.01 | S. cerevisiae deletion strains, locus YLR357W, strain rsc2, hits give low values 0.996 | S. cerevisiae deletion strains, locus YLR370C, strain arc18, hits give low values 1.01 | S. cerevisiae deletion strains, locus YLR371W, strain rom2, hits give low values 0.99 | S. cerevisiae deletion strains, locus YLR384C, strain iki3, hits give low values 1.01 | S. cerevisiae deletion strains, locus YLR418C, strain cdc73, hits give low values 0.985 | S. cerevisiae deletion strains, locus YML016C, strain PPZ1, hits give low values 1.01 | S. cerevisiae deletion strains, locus YML032C, strain rad52, hits give low values 0.97 | S. cerevisiae deletion strains, locus YML120C, strain ndi1, hits give low values 1.01 | S. cerevisiae deletion strains, locus YML124C, strain tub3, hits give low values 1 | S. cerevisiae deletion strains, locus YMR058W, strain fet3, hits give low values 1.03 | S. cerevisiae deletion strains, locus YMR078C, strain ctf18, hits give low values 0.989 | S. cerevisiae deletion strains, locus YMR125W, strain sto1, hits give low values 1.01 | S. cerevisiae deletion strains, locus YMR129W, hits give low values 1.01 | S. cerevisiae deletion strains, locus YMR205C, strain PFK2, hits give low values 1.01 | S. cerevisiae deletion strains, locus YMR223W, strain ubp8, hits give low values 1.01 | S. cerevisiae deletion strains, locus YMR231W, strain pep5, hits give low values 1.01 | S. cerevisiae deletion strains, locus YMR263W, strain SAP30, hits give low values 1.01 | S. cerevisiae deletion strains, locus YMR307W, strain GAS1, hits give low values 1.02 | S. cerevisiae deletion strains, locus YNL067W, strain RPL9B, hits give low values 1.01 | S. cerevisiae deletion strains, locus YNL071W, strain lat1, hits give low values 0.998 | S. cerevisiae deletion strains, locus YNL128W, strain TEP1, hits give low values 1.01 | S. cerevisiae deletion strains, locus YNL153C, strain GIM3, hits give low values 1.01 | S. cerevisiae deletion strains, locus YNL183C, strain NPR1, hits give low values 0.945 | S. cerevisiae deletion strains, locus YNL209W, strain ssb2, hits give low values 1.01 | S. cerevisiae deletion strains, locus YNL233W, strain BNI4, hits give low values 1 | S. cerevisiae deletion strains, locus YNL248C, strain rpa49, hits give low values 0.985 | S. cerevisiae deletion strains, locus YNL250W, strain rad50, hits give low values 0.988 | S. cerevisiae deletion strains, locus YNL271C, strain bni1, hits give low values 0.998 | S. cerevisiae deletion strains, locus YNL298W, strain CLA4, hits give low values 0.988 | S. cerevisiae deletion strains, locus YNL307C, strain MCK1, hits give low values 0.997 | S. cerevisiae deletion strains, locus YNL322C, strain KRE1 (second series), hits give low values 1.01 | S. cerevisiae deletion strains, locus YNL322C, strain KRE1, hits give low values 1 | S. cerevisiae deletion strains, locus YNR049C, strain mso1, hits give low values 1.02 | S. cerevisiae deletion strains, locus YNR052C, strain pop2, hits give low values 0.991 | S. cerevisiae deletion strains, locus YOL006C, strain TOP1, hits give low values 1.05 | S. cerevisiae deletion strains, locus YOL012C, strain htz1 0.921 | S. cerevisiae deletion strains, locus YOL147C, strain pex11, hits give low values 1 | S. cerevisiae deletion strains, locus YOR001W, strain rrp6, hits give low values 1.02 | S. cerevisiae deletion strains, locus YOR061W, strain CKA2, hits give low values 1.01 | S. cerevisiae deletion strains, locus YOR069W, strain VPS5, hits give low values 1.01 | S. cerevisiae deletion strains, locus YOR070C, strain gyp1, hits give low values 1 | S. cerevisiae deletion strains, locus YOR080W, strain dia2, hits give low values 1.02 | S. cerevisiae deletion strains, locus YOR083W, strain WHI5, hits give low values 0.991 | S. cerevisiae deletion strains, locus YOR106W, strain vam3, hits give low values 1.04 | S. cerevisiae deletion strains, locus YOR136W, strain idh2, hits give low values 0.992 | S. cerevisiae deletion strains, locus YOR144C, strain elg1, hits give low values 0.989 | S. cerevisiae deletion strains, locus YOR184W, strain ser1, hits give low values 0.993 | S. cerevisiae deletion strains, locus YOR231W, strain MKK1, hits give low values 0.986 | S. cerevisiae deletion strains, locus YOR265W, strain rbl2, hits give low values 1.01 | S. cerevisiae deletion strains, locus YOR270C, strain vph1, hits give low values 1.01 | S. cerevisiae deletion strains, locus YOR290C, strain snf2, hits give low values 0.997 | S. cerevisiae deletion strains, locus YOR316C, strain cot1, hits give low values 0.994 | S. cerevisiae deletion strains, locus YPL051W, strain arl3, hits give low values 1.01 | S. cerevisiae deletion strains, locus YPL078C, strain atp4, hits give low values 1.02 | S. cerevisiae deletion strains, locus YPL106C, strain sse1, hits give low values 0.975 | S. cerevisiae deletion strains, locus YPL240C, strain hsp82, hits give low values 1.02 | S. cerevisiae deletion strains, locus YPL256C, strain CLN2, hits give low values 0.968 | S. cerevisiae deletion strains, locus YPR119W, strain clb2, hits give low values 0.975 | S. cerevisiae deletion strains, locus YPR141C, strain kar3, hits give low values 0.99 | S. cerevisiae deletion strains, locus YPR163C, strain tif3, hits give low values 0.993 | S. cerevisiae deletion strains, locus YPR167C, strain met16, hits give low values 0.986 | S. cerevisiae deletion strains, strain wtn01, hits give low values 0.998 | S. cerevisiae strains, strain wild type, hits give low values 1.01
